NadD block – inhibitors of S. aureus NadD, primary screen, biochemical, colorimetric, uHTS; Nicotinate-nucleotide adenylyltransferase NadD (Staphylococcus aureus N315); purified NadD enzyme, colorimetric absorbance read-out; inhibition, % at 20 µM; 0.78% of 360,000 active; AID 602399, 2012; in the data active means inhibition above about 26%
DAGLB inhibitor – DAGLB lipase inhibitors, primary screen, biochemical, fluorescence, HTS; Diacylglycerol lipase-beta (Homo sapiens), Q8NCG7; HEK293T DAGLB membrane lysate, EnzChek fluorogenic substrate; inhibition, % at 5.17 µM; 0.059% of 340,000 active; AID 504411, 2011; in the data active means inhibition above about 34%
bovine MsrA act – bovine MsrA enzyme activators, primary screen, biochemical, absorbance, HTS. Methionine sulfoxide reductase A (Bos taurus). purified bovine MsrA, absorbance read-out. activation, % at 10.6 µM. 0.3% of 360,000 active; in the data active means activation above about 7.5%
MsrA inhibitor – bovine MsrA enzyme inhibitors, primary screen, biochemical, absorbance, HTS. AID 651718, 2012. inhibition, % at 15.5 µM. 0.75% of 360,000 active. purified bovine MsrA, absorbance read-out; in the data active means inhibition above about 4.5%
rCAG RNA binder – binders of r(CAG) RNA repeats, primary screen, biochemical, fluorescence. r(CAG) RNA repeat, TO-PRO-1 dye displacement fluorescence. 1.3% of 370,000 active. inhibition, % at 3 µM;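 active means inhibition above the plate cutoff, the mean of all test compounds on that plate plus 3 SD, cut at about 35% in these data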;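 further: higher means more dye released from RNA so lower well fluorescence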
DSG3 Ab inh – inhibitors of pemphigus antibody binding to DSG3, primary screen, biochemical, bead-based, flow cytometry, scFv-GFP | Desmoglein-3 (Homo sapiens), P32926 | DSG3-coupled beads, scFv-anti-DSG3-GFP binding; hits give low values | binding (percent of control), % at 10 µM | 0.48% of 310,000 active | AID 588358, 2011;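 active means binding more than 3 SD below its plate's average and above zero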;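 further: hits lower antibody fragment binding to DSG3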
Target sequence (P32926 whole entry, looked up, the tested form may be a part): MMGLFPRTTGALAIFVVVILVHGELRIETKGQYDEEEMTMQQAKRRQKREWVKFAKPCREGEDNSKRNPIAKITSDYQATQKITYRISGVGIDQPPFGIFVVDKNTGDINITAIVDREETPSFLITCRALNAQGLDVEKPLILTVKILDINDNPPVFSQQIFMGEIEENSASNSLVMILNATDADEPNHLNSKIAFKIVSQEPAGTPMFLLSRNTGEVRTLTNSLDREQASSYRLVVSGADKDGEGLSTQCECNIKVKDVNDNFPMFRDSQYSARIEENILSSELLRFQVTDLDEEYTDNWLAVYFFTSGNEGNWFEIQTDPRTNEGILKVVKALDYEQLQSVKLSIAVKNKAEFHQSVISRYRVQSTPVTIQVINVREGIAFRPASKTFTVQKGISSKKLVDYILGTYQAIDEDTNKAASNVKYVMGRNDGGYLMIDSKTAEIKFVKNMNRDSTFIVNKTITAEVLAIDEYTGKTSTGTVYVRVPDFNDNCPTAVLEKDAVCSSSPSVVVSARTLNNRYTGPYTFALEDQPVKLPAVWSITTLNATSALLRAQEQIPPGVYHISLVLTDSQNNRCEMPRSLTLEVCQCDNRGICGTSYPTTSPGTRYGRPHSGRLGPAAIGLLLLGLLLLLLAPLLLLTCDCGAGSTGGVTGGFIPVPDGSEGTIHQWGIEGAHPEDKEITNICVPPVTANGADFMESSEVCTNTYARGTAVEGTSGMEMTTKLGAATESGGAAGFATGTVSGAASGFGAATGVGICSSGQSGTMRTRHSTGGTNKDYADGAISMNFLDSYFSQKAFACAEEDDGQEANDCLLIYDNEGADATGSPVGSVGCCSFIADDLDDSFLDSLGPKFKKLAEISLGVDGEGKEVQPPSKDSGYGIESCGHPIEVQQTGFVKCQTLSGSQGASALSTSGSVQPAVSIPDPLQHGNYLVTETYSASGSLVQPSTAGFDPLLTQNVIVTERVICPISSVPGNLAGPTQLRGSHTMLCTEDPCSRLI
Hits are given with their value; i = inactive; ? = inconclusive; nt = not tested or not shown; ! = not active in a repeat. This is a sample that favours compounds with a hit; in the whole collection about 3.2% have one here.

SMILES	NadD block	DAGLB inhibitor	bovine MsrA act	MsrA inhibitor	rCAG RNA binder	DSG3 Ab inh
Cc1ccc(/C=N/NC(=O)c2cccc(S(=O)(=O)Nc3ccccc3Cl)c2)o1	i	i	i	i	i	i
Cc1[nH]n(-c2ccc([N+](=O)[O-])cc2)c(=O)c1C=NCCN1CCN(C(=O)c2ccccc2)CC1	i	i	i	4.8	i	nt
CN(Cc1ccccc1)C(=O)c1ncn2c1c(=O)[nH]c1cccnc12	i	i	i	i	i	i
Cn1c(C(=O)NCCCN2CCOCC2)cc2c(=O)n(C)c3ccccc3c21	i	i	i	i	i	83
N#C/C(C(=O)NCc1ccccc1)=C1/N=C(NC(=O)c2cccs2)c2ccccc21	i	i	i	i	i	85.0
CC(C)NC1CCC(Nc2ccnc3cc(Cl)ccc23)CC1 (stereo not drawn)	i	i	i	i	i	i
O=C(CSc1nnnn1-c1cccc(F)c1)Nc1nc2ccccc2s1	i	i	i	i	i	11.4
COc1ccccc1Cc1c(-c2ccccc2)nc2ccc(Br)cn12	i	nt	i	i	i	nt
COc1ccc(-c2nn(-c3ccccc3)cc2/C=C(\C#N)S(=O)(=O)c2ccccc2)cc1OC	i	i	i	i	i	i
CCCOc1cccc(C(=O)Nc2ccc(Br)cc2F)c1	i	i	i	i	i	62
N#CCC[C@H]1CC[C@]2(CCCN(S(=O)(=O)c3ccccc3)C2)O1	nt	nt	nt	nt	i	nt
Cc1cc(NC(=O)CSc2nnc(-c3c[nH]c4ccccc34)n2-c2ccc(F)cc2)no1	i	i	i	i	i	14.2
COC(=O)c1ccc(C2Nc3cccc4cccc(c34)N2)cc1	40	i	i	i	i	i
CCCCn1c(SCC(=O)N(C)C2CCS(=O)(=O)C2)nc2cc(S(N)(=O)=O)ccc21 (stereo not drawn)	i	i	i	i	i	i
CC(C)c1nc(N2CCN(C(=O)c3ccccc3)CC2)c(C#N)c2c1COC(C)(C)C2	i	i	i	i	i	?
COc1cc(C2Nc3cccc4cccc(c34)N2)cc(OC)c1O	32	i	i	i	36	i
COc1ccc(-n2c(N)c(C(=O)NCC3CCCO3)c3nc4ccccc4nc32)c(OC)c1 (stereo not drawn)	i	i	i	i	i	73
COc1ccc2c(c1)-c1c(ssc1=S)C(C)(C)N2	i	36	i	i	i	i
O=C(CSc1nc2ccc([N+](=O)[O-])cc2[nH]1)c1ccc2ccccc2c1	i	i	i	i	37	i
Cc1noc(NS(=O)(=O)c2ccc(NC(=O)CSc3nnc(-c4ccccc4)n3C3CCCCC3)cc2)c1C	i	i	i	i	63	i
COc1ccc(NC(=O)CSc2ncnc3sc(C)cc23)cc1	i	i	i	i	i	i
CCSc1nnc(NC(=O)CSc2nnc(CNC(=O)c3ccc(OC)cc3)o2)s1	i	i	i	i	i	-2.6
Cc1cccc(CN2CCN(C3CN(Cc4cn(Cc5ccc(F)cc5)nn4)S(=O)(=O)C3)CC2)c1 (stereo not drawn)	i	nt	i	i	i	nt
COC(=O)[C@]12C[C@H](CC(=O)NCc3ccc(C)o3)C(=O)N(Cc3cccc4ccccc34)C1=C[C@H](C(C)C)O[C@@H]2C1CC1	nt	nt	nt	nt	i	nt
CCN(CC)c1nc(C#N)cc(-c2ccc(OC)cc2)n1	i	i	i	8.0	i	i
SMILES	NadD block	DAGLB inhibitor	bovine MsrA act	MsrA inhibitor	rCAG RNA binder	DSG3 Ab inh
CCCNC(=O)C1(C)CCCN(C(=O)c2ccc(F)cc2Cl)C1 (stereo not drawn)	i	nt	i	i	i	nt
O=[N+]([O-])c1ccc(O)c(C=Nc2ccc3nc(-c4ccccc4)[nH]c3c2)c1	i	i	i	i	i	nt
Nc1ccc(C(=O)N/N=C\C=C\c2ccc([N+](=O)[O-])cc2)cc1	i	i	i	i	i	44
O=C1c2cccc3c([N+](=O)[O-])ccc(c23)C(=O)N1c1ccc(Cl)cn1	i	i	i	i	i	i
Clc1ccc(CN2CCN(c3ncc(Cc4ccccc4)cn3)CC2)c(Cl)c1	nt	nt	nt	i	i	nt
O=C(COC(=O)/C=C/c1ccccc1)Nc1ccc2c(c1)OCCO2	i	i	i	i	i	-4.7
COc1ccc(NC(=O)C(=O)N/N=C/c2cc(C)n(-c3cccc(Cl)c3Cl)c2C)c(OC)c1	36	i	i	i	i	i
CCN1CCN(C2=C(NS(=O)(=O)c3ccccc3)C(=O)c3ccccc3C2=O)CC1	i	i	i	i	i	i
Cc1ccc(NC(=O)c2csc(-c3ccccc3)c2C)cc1	i	i	i	i	i	-24
O=C(c1ccc(F)cc1Cl)N1CCC(Oc2cccnc2)CC1	nt	nt	nt	nt	i	nt
Cc1ccccc1S(=O)(=O)NC(=O)C1(C)CCN1C(=O)c1cccc2ccccc12 (stereo not drawn)	i	nt	i	i	i	nt
CC(/C=C(\NC(=O)c1ccccc1)C(=O)N=Nc1c(O)[nH]c2ccc(C)cc12)=C\c1ccccc1	39	i	i	i	i	i
COc1ccc(C(=O)O[C@@H]2CCC[C@@]3(C(=O)N(Cc4ccccc4)c4ccccc43)[C@H]2NC(=O)CCc2ccccc2)cc1OC	nt	nt	nt	nt	i	nt
COc1ccc(C/C(N)=N/n2cnnc2)cc1	i	i	i	i	i	i
CCOC(=O)C1CCN(C(=O)COC(=O)c2ccccc2C(=O)c2ccc(Cl)cc2)CC1	i	i	i	i	i	?
COc1ccccc1NC(=O)CSc1nc(O)cc(=O)n1-c1ccccc1OC	i	i	i	i	40	i
COc1ccc(S(=O)(=O)c2c(N)n(Cc3ccco3)c3nc4ccccc4nc23)cc1	34.3	i	i	i	i	i
Cn1c(=O)c(Nc2ccc(O)cc2)c2c3c(cccc31)C(=O)c1ccccc1-2	i	44	i	i	i	i
COc1ccc(CNC(=O)C2CCN(S(=O)(=O)c3ccc4nc5c(c(C(=O)O)c4c3)CCCC5)CC2)cc1	i	i	i	i	i	i
O=C(Nc1ccc(Br)cc1)c1cccc(S(=O)(=O)Nc2cnc3ccccc3c2)c1	i	i	i	i	79.5	i
O=C(/C=C/c1c(Cl)cccc1Cl)NCCc1ccccc1	i	i	8.0	i	i	i
CCN(CC)S(=O)(=O)c1cccc(-c2nnc(SCCOc3ccc(Cl)cc3)o2)c1	i	i	i	i	i	-11
C[C@@H]1C(=O)N2N=Cc3ccccc3[C@H]2N2N=Cc3ccccc3[C@@H]12	nt	nt	nt	nt	i	nt
COc1ccc(NC(=O)CN(C)S(=O)(=O)c2ccc(Br)s2)cc1OC	i	i	i	i	i	i
N#Cc1c(N2CCCC(O)C2)nc(N)c2c(N)nc3c(c12)CC(=O)N3C12CC3CC(CC(C3)C1)C2 (stereo not drawn)	57	i	i	i	i	nt

High-throughput results from PubChem.
